Experimental data as given in publication PMC7862700, “An all-to-all approach to the identification of sequence-specific readers for epigenetic DNA modifications on cytosine”.

Experiments:
Assay in all cases: DAPPL (digital affinity profiling via proximity ligation, sequencing); 10 mM Tris-HCl pH 7.5, 50 mM NaCl, 1 mM DTT, 4% glycerol, room temperature, 30 min; GST-TFs on glutathione beads, 16-mer random dsDNA library, 0.1% formaldehyde crosslink after washing; high values mean tight binding
[1] = biological target: T1, FLI1 (Homo sapiens, UniProt Q01543 1-452); conditions: protein: recombinant; tags: N-terminal GST; dsDNA, one strand shown
T1 sequence: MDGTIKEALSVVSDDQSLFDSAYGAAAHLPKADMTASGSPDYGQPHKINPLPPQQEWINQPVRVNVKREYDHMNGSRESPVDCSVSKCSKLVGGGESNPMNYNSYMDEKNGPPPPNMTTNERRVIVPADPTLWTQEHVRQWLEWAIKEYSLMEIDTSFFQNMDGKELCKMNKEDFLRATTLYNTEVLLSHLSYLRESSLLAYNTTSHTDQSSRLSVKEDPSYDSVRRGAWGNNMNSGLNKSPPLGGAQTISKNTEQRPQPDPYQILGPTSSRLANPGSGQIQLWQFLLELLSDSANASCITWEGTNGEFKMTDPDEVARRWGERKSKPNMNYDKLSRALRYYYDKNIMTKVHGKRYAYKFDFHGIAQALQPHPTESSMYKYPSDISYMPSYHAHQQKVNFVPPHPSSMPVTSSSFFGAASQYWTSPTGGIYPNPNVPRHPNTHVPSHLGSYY
Outline: (§1)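 GST fusions of human transcription factors were expressed in yeast and captured with glutathione beads. Once given DNA barcodes and pooled alongside a tag-only sample, they were incubated for 30 min at room temperature with 200 nmole of a random double-stranded 16-mer DNA library in Tris/NaCl/DTT/glycerol buffer, then washed, crosslinked (0.1% formaldehyde), proximity-ligated, PCR-amplified and sequenced on an Illumina NextSeq500. The binding signal of each hexamer is its read frequency for a factor divided by its frequency for the tag-only sample.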

[2] = biological target: T2, ELK1 (Homo sapiens, UniProt P19419 1-428); conditions: protein: recombinant; tags: N-terminal GST; dsDNA, one strand shown
T2 sequence: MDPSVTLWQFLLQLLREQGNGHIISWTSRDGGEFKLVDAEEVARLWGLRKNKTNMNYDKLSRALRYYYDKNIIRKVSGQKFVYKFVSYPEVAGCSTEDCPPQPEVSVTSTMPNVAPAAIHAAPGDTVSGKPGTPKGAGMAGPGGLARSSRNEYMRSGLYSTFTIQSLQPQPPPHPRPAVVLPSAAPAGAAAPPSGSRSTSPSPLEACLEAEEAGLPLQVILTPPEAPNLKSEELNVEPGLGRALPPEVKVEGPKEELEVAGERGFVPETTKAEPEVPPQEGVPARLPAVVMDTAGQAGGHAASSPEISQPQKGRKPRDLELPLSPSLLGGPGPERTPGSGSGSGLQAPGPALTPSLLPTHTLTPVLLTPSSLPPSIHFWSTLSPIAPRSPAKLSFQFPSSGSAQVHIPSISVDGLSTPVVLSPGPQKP
Outline: as §1

[3] = biological target: T3, GABPA (Homo sapiens, UniProt Q06546 1-454); conditions: protein: recombinant; tags: N-terminal GST; dsDNA, one strand shown
T3 sequence: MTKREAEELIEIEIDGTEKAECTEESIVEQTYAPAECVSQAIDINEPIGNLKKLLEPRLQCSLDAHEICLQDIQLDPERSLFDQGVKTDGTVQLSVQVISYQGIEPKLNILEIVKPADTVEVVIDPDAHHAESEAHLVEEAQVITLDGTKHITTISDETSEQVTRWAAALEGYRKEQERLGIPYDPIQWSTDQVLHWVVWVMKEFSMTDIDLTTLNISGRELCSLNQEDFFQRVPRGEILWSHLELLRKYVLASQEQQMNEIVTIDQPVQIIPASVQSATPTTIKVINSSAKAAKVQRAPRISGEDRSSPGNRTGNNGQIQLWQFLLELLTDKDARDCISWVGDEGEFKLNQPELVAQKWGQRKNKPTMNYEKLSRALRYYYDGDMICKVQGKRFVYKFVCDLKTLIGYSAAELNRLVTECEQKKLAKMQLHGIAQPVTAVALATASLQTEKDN
Outline: as §1

[4] = biological target: T4, ERG (Homo sapiens, UniProt P11308 1-479); conditions: protein: recombinant; tags: N-terminal GST; dsDNA, one strand shown
T4 sequence: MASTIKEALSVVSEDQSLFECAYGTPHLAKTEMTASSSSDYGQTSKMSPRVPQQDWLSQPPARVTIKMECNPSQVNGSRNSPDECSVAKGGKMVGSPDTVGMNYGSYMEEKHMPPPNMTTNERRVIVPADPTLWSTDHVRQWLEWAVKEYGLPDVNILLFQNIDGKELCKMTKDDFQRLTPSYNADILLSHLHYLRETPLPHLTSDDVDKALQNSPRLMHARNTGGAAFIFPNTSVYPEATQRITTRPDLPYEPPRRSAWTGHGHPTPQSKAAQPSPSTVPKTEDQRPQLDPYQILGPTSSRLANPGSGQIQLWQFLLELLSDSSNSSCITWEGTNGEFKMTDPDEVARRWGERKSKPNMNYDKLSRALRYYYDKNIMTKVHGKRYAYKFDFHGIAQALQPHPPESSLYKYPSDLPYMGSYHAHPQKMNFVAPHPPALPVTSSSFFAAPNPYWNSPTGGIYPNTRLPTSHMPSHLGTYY
Outline: as §1

[5] = biological target: ELF1 (Homo sapiens, UniProt P32519 1-619); conditions: protein: recombinant; tags: N-terminal GST; dsDNA, one strand shown
Outline: as §1

[6] = biological target: T5, EHF (Homo sapiens, UniProt Q9NZC4 1-300); conditions: protein: recombinant; tags: N-terminal GST; dsDNA, one strand shown
T5 sequence: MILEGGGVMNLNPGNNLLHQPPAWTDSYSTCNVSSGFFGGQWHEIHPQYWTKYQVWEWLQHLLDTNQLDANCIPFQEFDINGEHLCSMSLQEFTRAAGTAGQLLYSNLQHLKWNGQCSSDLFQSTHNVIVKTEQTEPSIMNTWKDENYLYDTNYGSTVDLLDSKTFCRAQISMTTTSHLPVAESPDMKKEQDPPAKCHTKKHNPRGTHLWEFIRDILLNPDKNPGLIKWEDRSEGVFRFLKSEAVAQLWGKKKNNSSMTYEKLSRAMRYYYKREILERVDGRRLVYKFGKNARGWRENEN
Outline: as §1

[7] = biological target: SPI1 (Homo sapiens, UniProt P17947 1-270); conditions: protein: recombinant; tags: N-terminal GST; dsDNA, one strand shown
Outline: as §1

[8] = biological target: SPIB (Homo sapiens, UniProt Q01892 1-262); conditions: protein: recombinant; tags: N-terminal GST; dsDNA, one strand shown
Outline: as §1

[9] = biological target: T6, ELK3 (Homo sapiens, UniProt P41970 1-407); conditions: protein: recombinant; tags: N-terminal GST; dsDNA, one strand shown
T6 sequence: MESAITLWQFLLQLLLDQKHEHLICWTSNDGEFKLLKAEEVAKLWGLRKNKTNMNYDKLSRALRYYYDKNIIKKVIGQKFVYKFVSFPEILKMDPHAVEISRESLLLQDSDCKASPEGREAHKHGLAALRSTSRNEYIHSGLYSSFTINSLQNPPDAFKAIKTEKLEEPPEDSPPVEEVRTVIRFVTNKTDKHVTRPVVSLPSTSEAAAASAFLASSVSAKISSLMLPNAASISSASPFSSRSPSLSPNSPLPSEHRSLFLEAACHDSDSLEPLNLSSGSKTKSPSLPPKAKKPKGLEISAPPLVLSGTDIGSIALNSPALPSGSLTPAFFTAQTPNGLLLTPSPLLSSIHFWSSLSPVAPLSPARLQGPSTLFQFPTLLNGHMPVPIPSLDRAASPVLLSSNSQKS
Outline: as §1

[10] = biological target: T7, FEV (Homo sapiens, UniProt Q99581 1-238); conditions: protein: recombinant; tags: N-terminal GST; dsDNA, one strand shown
T7 sequence: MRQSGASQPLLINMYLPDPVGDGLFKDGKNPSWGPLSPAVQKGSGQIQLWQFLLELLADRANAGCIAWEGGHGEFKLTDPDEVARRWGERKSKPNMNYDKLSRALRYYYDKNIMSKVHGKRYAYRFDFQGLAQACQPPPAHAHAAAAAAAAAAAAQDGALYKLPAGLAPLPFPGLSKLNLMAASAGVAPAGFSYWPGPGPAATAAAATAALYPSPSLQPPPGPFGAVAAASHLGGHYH
Outline: as §1

[11] = biological target: ETV5 (Homo sapiens, UniProt P41161 1-510); conditions: protein: recombinant; tags: N-terminal GST; dsDNA, one strand shown
Outline: as §1

[12] = biological target: HSF1 (Homo sapiens, UniProt Q00613 1-529); conditions: protein: recombinant; tags: N-terminal GST; chain copies: 3; dsDNA, one strand shown
Outline: as §1

[13] = biological target: T8, SPIC (Homo sapiens, UniProt Q8N5J4 1-248); conditions: protein: recombinant; tags: N-terminal GST; dsDNA, one strand shown
T8 sequence: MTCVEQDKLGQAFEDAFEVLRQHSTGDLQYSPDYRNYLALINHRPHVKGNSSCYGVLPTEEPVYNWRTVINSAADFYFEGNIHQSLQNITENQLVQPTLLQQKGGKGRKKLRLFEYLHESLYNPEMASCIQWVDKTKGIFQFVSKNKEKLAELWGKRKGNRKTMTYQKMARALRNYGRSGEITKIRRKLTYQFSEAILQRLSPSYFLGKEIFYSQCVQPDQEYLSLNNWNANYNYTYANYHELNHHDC
Outline: as §1

[14] = biological target: ELF4 (Homo sapiens, UniProt Q99607 1-663); conditions: protein: recombinant; tags: N-terminal GST; dsDNA, one strand shown
Outline: as §1

[15] = biological target: T9, ELK4 (Homo sapiens, UniProt P28324-2 1-405); conditions: protein: recombinant; tags: N-terminal GST; dsDNA, one strand shown
T9 sequence: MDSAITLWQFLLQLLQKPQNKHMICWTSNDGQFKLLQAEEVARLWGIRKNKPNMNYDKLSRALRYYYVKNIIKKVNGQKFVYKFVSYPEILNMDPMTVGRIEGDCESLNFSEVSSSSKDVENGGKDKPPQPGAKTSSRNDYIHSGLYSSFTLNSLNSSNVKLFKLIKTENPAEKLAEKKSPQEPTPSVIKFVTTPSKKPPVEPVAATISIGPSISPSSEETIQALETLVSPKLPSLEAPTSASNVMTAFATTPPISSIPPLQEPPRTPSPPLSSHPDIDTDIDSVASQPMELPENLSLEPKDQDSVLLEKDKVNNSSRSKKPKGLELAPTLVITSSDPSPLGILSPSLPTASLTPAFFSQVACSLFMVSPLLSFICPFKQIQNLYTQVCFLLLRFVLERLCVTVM
Outline: as §1

[16] = biological target: T10, ETV2 (Homo sapiens, UniProt O00321 1-342); conditions: protein: recombinant; tags: N-terminal GST; dsDNA, one strand shown
T10 sequence: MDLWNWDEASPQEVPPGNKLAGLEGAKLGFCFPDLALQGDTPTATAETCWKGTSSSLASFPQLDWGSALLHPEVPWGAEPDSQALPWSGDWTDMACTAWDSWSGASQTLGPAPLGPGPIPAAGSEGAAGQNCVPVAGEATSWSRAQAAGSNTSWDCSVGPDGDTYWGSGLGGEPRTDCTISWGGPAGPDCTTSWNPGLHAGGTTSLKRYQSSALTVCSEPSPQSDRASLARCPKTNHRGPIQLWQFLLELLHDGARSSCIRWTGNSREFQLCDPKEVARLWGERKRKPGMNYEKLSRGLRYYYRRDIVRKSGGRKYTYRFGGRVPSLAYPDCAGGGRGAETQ
Outline: as §1

[17] = biological target: T11, ELF3 (Homo sapiens, UniProt P78545 1-371); conditions: protein: recombinant; tags: N-terminal GST; dsDNA, one strand shown
T11 sequence: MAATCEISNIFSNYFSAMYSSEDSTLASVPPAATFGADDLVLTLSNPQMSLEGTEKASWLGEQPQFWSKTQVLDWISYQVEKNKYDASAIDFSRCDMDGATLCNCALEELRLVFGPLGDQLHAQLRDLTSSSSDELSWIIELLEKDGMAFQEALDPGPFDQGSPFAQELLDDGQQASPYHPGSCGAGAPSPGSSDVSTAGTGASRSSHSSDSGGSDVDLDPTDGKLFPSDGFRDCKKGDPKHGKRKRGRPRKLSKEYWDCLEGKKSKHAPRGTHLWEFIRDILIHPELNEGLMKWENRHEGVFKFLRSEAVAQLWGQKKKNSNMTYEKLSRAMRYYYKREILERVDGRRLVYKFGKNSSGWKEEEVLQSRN
Outline: as §1

[18] = biological target: CRX (Homo sapiens, UniProt O43186 1-299); conditions: protein: recombinant; tags: N-terminal GST; dsDNA, one strand shown
Outline: as §1

[19] = biological target: ETV1 (Homo sapiens, UniProt P50549 1-477); conditions: protein: recombinant; tags: N-terminal GST; dsDNA, one strand shown
Outline: as §1

Chain of HSF1 (Q00613 whole entry): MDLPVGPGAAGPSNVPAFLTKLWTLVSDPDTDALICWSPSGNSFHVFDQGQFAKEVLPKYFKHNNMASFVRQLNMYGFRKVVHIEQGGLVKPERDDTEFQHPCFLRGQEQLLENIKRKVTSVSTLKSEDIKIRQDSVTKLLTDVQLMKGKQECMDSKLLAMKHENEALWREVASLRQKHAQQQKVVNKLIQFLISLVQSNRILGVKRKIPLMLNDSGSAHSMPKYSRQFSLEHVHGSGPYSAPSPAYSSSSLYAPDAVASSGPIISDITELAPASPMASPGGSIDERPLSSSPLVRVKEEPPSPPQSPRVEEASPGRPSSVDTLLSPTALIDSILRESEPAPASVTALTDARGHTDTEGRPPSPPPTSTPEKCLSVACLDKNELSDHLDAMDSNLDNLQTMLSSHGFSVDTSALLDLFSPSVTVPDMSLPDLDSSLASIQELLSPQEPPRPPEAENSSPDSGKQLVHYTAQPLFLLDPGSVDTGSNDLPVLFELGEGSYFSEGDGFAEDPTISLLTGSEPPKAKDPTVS
Chain of ETV1 (P50549 whole entry): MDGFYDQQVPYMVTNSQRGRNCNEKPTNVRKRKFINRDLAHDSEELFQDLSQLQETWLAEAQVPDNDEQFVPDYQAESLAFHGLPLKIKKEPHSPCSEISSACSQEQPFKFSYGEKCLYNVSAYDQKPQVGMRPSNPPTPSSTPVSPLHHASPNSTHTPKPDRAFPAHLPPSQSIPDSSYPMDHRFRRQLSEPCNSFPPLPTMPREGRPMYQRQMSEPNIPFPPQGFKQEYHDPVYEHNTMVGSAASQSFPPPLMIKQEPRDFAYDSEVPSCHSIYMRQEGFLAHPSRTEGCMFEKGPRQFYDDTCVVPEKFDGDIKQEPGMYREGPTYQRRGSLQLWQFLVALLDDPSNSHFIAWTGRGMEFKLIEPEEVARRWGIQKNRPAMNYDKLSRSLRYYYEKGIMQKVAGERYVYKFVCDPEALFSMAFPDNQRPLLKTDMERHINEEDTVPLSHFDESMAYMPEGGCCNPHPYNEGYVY
Chain of ELF4 (Q99607 whole entry): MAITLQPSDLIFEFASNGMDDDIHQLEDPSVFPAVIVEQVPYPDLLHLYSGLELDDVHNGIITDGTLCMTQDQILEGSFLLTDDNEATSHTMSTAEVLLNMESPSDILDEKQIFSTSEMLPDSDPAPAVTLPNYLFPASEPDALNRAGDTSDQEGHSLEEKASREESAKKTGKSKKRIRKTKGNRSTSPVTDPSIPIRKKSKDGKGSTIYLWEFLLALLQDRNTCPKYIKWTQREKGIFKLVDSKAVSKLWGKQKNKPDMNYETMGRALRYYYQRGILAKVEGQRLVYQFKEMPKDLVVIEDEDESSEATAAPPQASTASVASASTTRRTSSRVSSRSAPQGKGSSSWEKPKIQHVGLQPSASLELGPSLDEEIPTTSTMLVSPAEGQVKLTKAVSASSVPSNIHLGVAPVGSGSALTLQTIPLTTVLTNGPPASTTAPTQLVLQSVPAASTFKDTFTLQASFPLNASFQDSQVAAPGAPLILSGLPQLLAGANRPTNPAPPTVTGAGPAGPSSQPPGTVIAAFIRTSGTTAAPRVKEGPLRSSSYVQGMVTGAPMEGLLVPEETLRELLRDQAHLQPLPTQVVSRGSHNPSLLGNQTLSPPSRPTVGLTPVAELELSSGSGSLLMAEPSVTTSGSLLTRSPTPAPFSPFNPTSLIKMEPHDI
Chain of CRX (O43186 whole entry): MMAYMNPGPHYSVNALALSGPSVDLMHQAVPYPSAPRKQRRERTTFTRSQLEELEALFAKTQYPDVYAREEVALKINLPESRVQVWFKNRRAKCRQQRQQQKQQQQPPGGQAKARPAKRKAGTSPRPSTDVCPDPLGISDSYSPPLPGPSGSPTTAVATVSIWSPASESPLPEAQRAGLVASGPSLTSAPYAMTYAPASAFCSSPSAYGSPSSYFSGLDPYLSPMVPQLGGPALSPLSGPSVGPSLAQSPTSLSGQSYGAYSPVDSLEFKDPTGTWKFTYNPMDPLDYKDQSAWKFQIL
Chain of SPIB (Q01892 whole entry): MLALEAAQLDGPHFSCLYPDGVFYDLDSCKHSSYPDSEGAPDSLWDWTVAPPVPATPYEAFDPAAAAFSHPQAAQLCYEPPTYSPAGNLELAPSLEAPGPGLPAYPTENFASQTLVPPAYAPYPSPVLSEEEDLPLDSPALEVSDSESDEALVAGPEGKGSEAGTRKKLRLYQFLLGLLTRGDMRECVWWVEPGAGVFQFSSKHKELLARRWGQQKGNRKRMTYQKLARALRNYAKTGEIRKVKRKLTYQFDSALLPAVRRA
Chain of ETV5 (P41161 whole entry): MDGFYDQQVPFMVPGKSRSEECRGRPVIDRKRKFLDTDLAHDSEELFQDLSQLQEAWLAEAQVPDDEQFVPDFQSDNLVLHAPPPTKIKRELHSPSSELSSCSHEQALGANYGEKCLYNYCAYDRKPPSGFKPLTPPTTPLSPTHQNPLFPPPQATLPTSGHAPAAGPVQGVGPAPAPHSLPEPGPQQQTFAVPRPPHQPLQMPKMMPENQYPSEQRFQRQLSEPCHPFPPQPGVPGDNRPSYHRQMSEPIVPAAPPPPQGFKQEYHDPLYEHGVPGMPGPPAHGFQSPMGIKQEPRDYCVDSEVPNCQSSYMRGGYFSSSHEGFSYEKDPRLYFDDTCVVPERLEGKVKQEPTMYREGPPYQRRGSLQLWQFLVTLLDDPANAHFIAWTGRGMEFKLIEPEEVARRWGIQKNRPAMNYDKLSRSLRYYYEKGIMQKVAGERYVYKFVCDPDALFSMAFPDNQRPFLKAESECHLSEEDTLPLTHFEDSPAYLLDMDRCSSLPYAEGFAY
Chain of ELF1 (P32519 whole entry): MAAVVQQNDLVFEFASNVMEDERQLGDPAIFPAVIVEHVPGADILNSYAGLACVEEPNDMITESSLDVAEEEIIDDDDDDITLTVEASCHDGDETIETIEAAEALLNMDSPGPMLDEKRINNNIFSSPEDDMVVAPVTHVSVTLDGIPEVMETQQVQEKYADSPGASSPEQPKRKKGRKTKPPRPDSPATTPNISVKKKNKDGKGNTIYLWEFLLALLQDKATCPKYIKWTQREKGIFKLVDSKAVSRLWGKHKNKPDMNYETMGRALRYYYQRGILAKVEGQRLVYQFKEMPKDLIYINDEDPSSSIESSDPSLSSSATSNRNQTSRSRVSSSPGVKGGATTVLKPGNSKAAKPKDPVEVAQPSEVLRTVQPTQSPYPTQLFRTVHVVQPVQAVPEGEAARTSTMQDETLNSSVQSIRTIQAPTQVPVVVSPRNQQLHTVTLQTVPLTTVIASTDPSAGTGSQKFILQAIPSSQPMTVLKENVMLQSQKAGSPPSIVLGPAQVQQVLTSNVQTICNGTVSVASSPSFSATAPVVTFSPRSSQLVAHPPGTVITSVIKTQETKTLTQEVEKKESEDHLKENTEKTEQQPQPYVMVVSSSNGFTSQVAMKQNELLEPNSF

Sequence: AACATA
- binding signal [1]: 1.23 fold enrichment (6-mer frequency, TF over GST control)
- binding signal [2]: 1.26 fold enrichment (6-mer frequency, TF over GST control)
- binding signal [3]: 1.29 fold enrichment (6-mer frequency, TF over GST control)
- binding signal [4]: 1.26 fold enrichment (6-mer frequency, TF over GST control)
- binding signal [5]: 1.28 fold enrichment (6-mer frequency, TF over GST control)
- binding signal [6]: 1.31 fold enrichment (6-mer frequency, TF over GST control)
- binding signal [7]: 1.21 fold enrichment (6-mer frequency, TF over GST control)
- binding signal [8]: 1.22 fold enrichment (6-mer frequency, TF over GST control)
- binding signal [9]: 1.25 fold enrichment (6-mer frequency, TF over GST control)
- binding signal [10]: 1.2 fold enrichment (6-mer frequency, TF over GST control)
- binding signal [11]: 1.31 fold enrichment (6-mer frequency, TF over GST control)
- binding signal [12]: 1.36 fold enrichment (6-mer frequency, TF over GST control)
- binding signal [13]: 1.37 fold enrichment (6-mer frequency, TF over GST control)
- binding signal [14]: 1.3 fold enrichment (6-mer frequency, TF over GST control)
- binding signal [15]: 1.16 fold enrichment (6-mer frequency, TF over GST control)
- binding signal [16]: 1.38 fold enrichment (6-mer frequency, TF over GST control)
- binding signal [17]: 1.36 fold enrichment (6-mer frequency, TF over GST control)
- binding signal [18]: 1.3 fold enrichment (6-mer frequency, TF over GST control)
- binding signal [19]: 1.21 fold enrichment (6-mer frequency, TF over GST control)
